Eight compounds from PubChem BioAssay (NCI) can be followed below.

This is part of a sample that, as a whole, favours compounds with a hit. Of some 83,000 tested, about 20% had one in any assay.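 Cell lines were cultured in 96-well plates, exposed to a single compound concentration, and assessed for percent growth 48 hours later.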 Unmarked numbers belong to inactive results. Active and inactive are the calls of the source. How the source made its calls: active means growth percent below 10; inactive means the rest.

Among the test systems are NCI-H23 lung; NCI-H226 lung; NCI-H322M lung; HOP-62 NSCLC; NCI-H460 lung; HOP-92 NSCLC; NCI-H522 lung; A549/ATCC NSCLC; 786-0 renal; COLO 205 colon; DU-145 prostate; MALME-3M melanoma; MDA-MB-231 breast; RXF 393 renal; SF-268 CNS; SF-295 CNS; SF-539 CNS; UACC-257 melanoma; M14 melanoma.
Assay in all cases: NCI-60 one-dose screen, 48 h (100 = growth as untreated, 0 = no growth, -100 = all killed)
What all share (conditions): 10 µM

In the case of `COC1CC(Cn2cc(COc3ccc4ccc(=O)oc4c3)nn2)C(OCc2ccccc2)C(OCc2ccccc2)C1OCc1ccccc1` (configuration not stated), the growth in the assay on NCI-H23 lung is 95.1%; in the assay with NCI-H226 lung, 92.8%; with NCI-H322M lung it was 106%; in the assay with HOP-62 NSCLC, 98.9%; in the assay with NCI-H460 lung it was 113%; with HOP-92 NSCLC, 80.3%. The growth with NCI-H522 lung is 92.4%; in the assay on A549/ATCC NSCLC, 92.3%; in the assay with 786-0 renal it was 102%; in the assay on COLO 205 colon, 121%; with DU-145 prostate, 101%; in the assay with MALME-3M melanoma, 106%. The growth was 99.7% in the assay with MDA-MB-231 breast; 80.1% in the assay on RXF 393 renal; 122% in the assay with SF-268 CNS; 102% in the assay on SF-295 CNS; 102% with SF-539 CNS; 110% in the assay on UACC-257 melanoma. Further, the growth in the assay with M14 melanoma was 102%.

On to `C=C[C@H]1[C@H](O[C@@H]2OC(CO)[C@@H](O)[C@H](O)C2OC(=O)c2c(O)cc(O)cc2-c2cccc(O)c2)OC=C2C(=O)OCC[C@H]21` (some centres not stated), for which the growth in the assay on NCI-H23 lung is 96.5%; with NCI-H226 lung, 98.8%; in the assay with NCI-H322M lung it was 93.8%; in the assay with HOP-62 NSCLC, 93.6%; with NCI-H460 lung, 107%; with HOP-92 NSCLC, 132%. Moreover, the growth was 106% with NCI-H522 lung; 95.3% in the assay with A549/ATCC NSCLC; 105% in the assay on 786-0 renal; 107% with COLO 205 colon; 105% with DU-145 prostate; 92.6% with MALME-3M melanoma. The growth was 96.1% in the assay on MDA-MB-231 breast; 104% with RXF 393 renal; 101% with SF-268 CNS; 96.2% with SF-295 CNS; 104% in the assay on SF-539 CNS; 90.8% with UACC-257 melanoma. Besides, in the assay with M14 melanoma, the growth was 101%.

Take `CC1(C)CC[C@]23CC[C@]4(C)[C@H](CC[C@@H]5[C@@]6(C)CC[C@H](N)C(C)(C)[C@@H]6CC[C@]54C)[C@H]2[C@H]1OC3=O`: the growth is -94.7% (active) with NCI-H23 lung; -90% (active) in the assay with NCI-H226 lung; -99.5% (active) with NCI-H322M lung; -77.2% (active) with HOP-62 NSCLC; -13.9% (active) in the assay on NCI-H460 lung; -65.5% (active) with HOP-92 NSCLC. For the same compound, the growth was -85.5% (active) with NCI-H522 lung; -88.9% (active) in the assay on A549/ATCC NSCLC; -94.8% (active) in the assay on 786-0 renal; -69.5% (active) with COLO 205 colon; -79.8% (active) with DU-145 prostate; -95.9% (active) in the assay on MALME-3M melanoma. Besides, the growth in the assay with MDA-MB-231 breast was -96.3% (active); with RXF 393 renal, -95.6% (active); with SF-268 CNS, -38.6% (active); in the assay with SF-295 CNS it was -94.5% (active); with SF-539 CNS, -99.3% (active); with UACC-257 melanoma, -90.8% (active). Besides, the growth in the assay on M14 melanoma was -77.6% (active).

In the case of `COc1cc(Cn2c(C(F)(F)F)cc3c(Cl)ncnc32)ccn1`, the growth in the assay with NCI-H23 lung was -66.6% (active); in the assay with NCI-H226 lung it was 72.2%; in the assay with NCI-H322M lung it was -73.3% (active); in the assay with HOP-62 NSCLC, 32.1%; in the assay on NCI-H460 lung it was 2.75% (active); in the assay with HOP-92 NSCLC, 49.1%. The growth in the assay on NCI-H522 lung was 56%; with A549/ATCC NSCLC, 92.6%; in the assay on 786-0 renal it was 93.3%; with COLO 205 colon, 79.9%; with DU-145 prostate, -100% (active); in the assay with MALME-3M melanoma, 71.2%. Besides, the growth is 10.7% in the assay on MDA-MB-231 breast; 32.9% in the assay with RXF 393 renal; -11% (active) in the assay on SF-268 CNS; 95% in the assay with SF-295 CNS; 59.9% in the assay on SF-539 CNS; 30.1% with UACC-257 melanoma. Besides, the growth in the assay with M14 melanoma is -25.6% (active).

In the case of `COc1ccccc1NCc1ccc(CO)n1-c1ccc(C)cc1`, the growth was 94.3% with NCI-H23 lung; 81.3% in the assay with NCI-H226 lung; 100% with NCI-H322M lung; 88.1% in the assay on HOP-62 NSCLC; 111% in the assay with NCI-H460 lung; 80.5% in the assay on HOP-92 NSCLC. In addition, the growth in the assay on NCI-H522 lung was 93.7%; with A549/ATCC NSCLC it was 100%; in the assay with 786-0 renal it was 104%; in the assay on COLO 205 colon, 120%; in the assay on DU-145 prostate it was 111%; in the assay on MALME-3M melanoma, 98.4%. Also, the growth with MDA-MB-231 breast was 91.2%; in the assay on RXF 393 renal it was 107%; in the assay with SF-268 CNS, 94.7%; in the assay on SF-295 CNS, 100%; in the assay with SF-539 CNS, 94.7%; with UACC-257 melanoma, 109%. Besides, the growth in the assay on M14 melanoma was 101%.

In the case of `COc1cccc(-c2nn(-c3ccccc3)cc2-c2ccnc(NCCCNC(=O)Nc3ccc(F)cc3)c2)c1`, the growth in the assay with NCI-H23 lung is 17%; in the assay with NCI-H226 lung, 16.4%; with NCI-H322M lung it was 43.7%; in the assay on HOP-62 NSCLC, 7.43% (active); in the assay on NCI-H460 lung it was 15.2%; in the assay on HOP-92 NSCLC, -25% (active). The growth was -3.16% (active) in the assay on NCI-H522 lung; 15.1% with A549/ATCC NSCLC; -11.3% (active) in the assay on 786-0 renal; -0.929% (active) in the assay on COLO 205 colon; 54.1% with DU-145 prostate; -24.7% (active) in the assay on MALME-3M melanoma. Moreover, the growth was -1.32% (active) in the assay on MDA-MB-231 breast; 0.912% (active) in the assay with RXF 393 renal; 26.1% in the assay with SF-268 CNS; -40.5% (active) in the assay with SF-295 CNS; -29.9% (active) with SF-539 CNS; -11.9% (active) in the assay with UACC-257 melanoma. In addition, in the assay with M14 melanoma, the growth is -21% (active).

On to `O=C(Nc1ccncc1)c1ccc(-n2c(=O)[nH]c3ccccc3c2=O)cc1`, for which the growth in the assay with NCI-H23 lung is 80.1%; in the assay on NCI-H226 lung it was 87.4%; in the assay with NCI-H322M lung it was 97.6%; with HOP-62 NSCLC, 99%; with NCI-H460 lung, 110%; in the assay with HOP-92 NSCLC, 77.1%. The growth with NCI-H522 lung is 84.9%; with A549/ATCC NSCLC it was 106%; in the assay with 786-0 renal, 94.2%; with COLO 205 colon it was 102%; in the assay on DU-145 prostate it was 100%; with MALME-3M melanoma, 96.3%. Also, the growth was 98.2% with MDA-MB-231 breast; 88.9% in the assay on RXF 393 renal; 110% with SF-268 CNS; 95.6% in the assay with SF-295 CNS; 98.8% with SF-539 CNS; 109% in the assay with UACC-257 melanoma. Besides, the growth with M14 melanoma is 97.4%.

For `C=C(C)[C@@H]1CC[C@]2(COP(=O)(OCC)OCC)CC[C@]3(C)[C@H](CC[C@@H]4[C@@](C)(CCCN)[C@H](C(=C)C)CC[C@]43C)[C@@H]12`, the growth is 23.3% in the assay on NCI-H23 lung; 29% in the assay on NCI-H226 lung; 62.1% in the assay on NCI-H322M lung; 53.5% with HOP-62 NSCLC; 8.95% (active) in the assay with NCI-H460 lung; 25.2% in the assay on HOP-92 NSCLC. Besides, the growth is 19.6% in the assay with NCI-H522 lung; 21.5% in the assay on A549/ATCC NSCLC; 20.4% in the assay on 786-0 renal; 29.7% in the assay with COLO 205 colon; 38% with DU-145 prostate; 15.7% in the assay on MALME-3M melanoma. For the same compound, the growth with MDA-MB-231 breast is 21.9%; in the assay on RXF 393 renal, 6.32% (active); in the assay on SF-268 CNS, 42%; with SF-295 CNS it was 24.7%; in the assay with SF-539 CNS, 19%; in the assay with UACC-257 melanoma, 20.5%. Besides, the growth in the assay on M14 melanoma was 18.2%.
